From PubChem BioAssay
HCV inh: inhibitors of hepatitis C virus infection; Huh7.5.1 HCVcc-Cre infection, luciferase reporter, 44 h; Potency, µM (titrated, usually from 41.8 µM), most hits filed as inhibitors; actives 3.4% (n = 340,000); AID 651820
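HCVcc-Cre virus at an moi near 0.5 was added right after compound to cells cultured 4 h from seeding (1,000 cells/well). Luciferase activity was determined 44 h later, 15 min after substrate addition at RT.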
Pf growth 96h: P. falciparum growth inhibition at 96 hour, primary screen for plastid delayed-death inhibitors. P. falciparum luciferase reporter growth, 96 h. Potency, µM (highest dose often 28.7 µM), hits mostly inhibitors. actives 6.9% (n = 320,000). AID 504834
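Two-generation exposure (96 h) targets delayed-death phenotype. Reporter parasites carrying integrated firefly luciferase, in red cells at 2% hematocrit and 0.05% parasitemia final, kept at 37 C, 5% CO2; luminescence loss indicates inhibition.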
HCMV antiviral: inhibitors of human cytomegalovirus | HFF cells, HCMV-luciferase reporter, 72 h; stronger effect = lower value | activity change, negative = inhibition, % at 57.5 µM | actives 4.5% (n = 410,000) | AID 1259415; in the data active = activity change below about -60%; inconclusive = no clear call, values can overlap the other calls; inactive = above about -39%
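Screen run at 2 compound doses on HFFs infected with reporter HCMV, MOI 1 PFU/cell. Luciferase activity from cell lysates at 72 h post infection gave inhibition relative to buffer-only and Salinomycin wells.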
Pf growth 48h: P. falciparum growth inhibition at 48 hours (one generation) | Potency, µM (titrated, usually from 28.7 µM), most hits filed as inhibitors | actives 5.9% (n = 310,000) | P. falciparum luciferase growth in erythrocytes, 48 h
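Read-out is firefly luciferase luminescence from an integrated reporter in P. falciparum, so falling signal marks reduced parasite growth. Infected erythrocytes were at 2% hematocrit and 0.1% parasitemia (final) in Albumax-supplemented RPMI 1640.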
Large screens that a line does not name were inactive. Sampled rows, rich in hits. Any-hit rate of the full collection: about 13%. Unless noted, calls come from the whole dose curve; as a rule, active = well fitted inhibition curve with a large enough effect; inconclusive = small, poorly fitted or top-dose-only effect, or another doubt; inactive = no such curve, though single readings can be large or run the other way.

CC(C)CC1c2[nH]c3ccccc3c2CCN1CCCn1cccn1 (centres undefined)	Pf growth 96h 13µM, Pf growth 48h inconclusive
CCC(CC)c1nnc(NC(=O)c2cc([N+](=O)[O-])ccc2N2CCCCC2)s1	HCV inh 7.1µM, Pf growth 96h inconclusive, Pf growth 48h inconclusive
Cc1cc(Nc2ccc(C)c(Cl)c2)nc(N2CCOCC2)n1	HCV inh inconclusive, Pf growth 96h inconclusive, Pf growth 48h inconclusive
Cc1cc(C)c2c(CC(=O)Nc3c(C(=O)c4ccc(F)cc4)oc4ccccc34)coc2c1	none (no result: HCV inh, Pf growth 96h, Pf growth 48h)
C=CCNc1nc(Nc2ccc([N+](=O)[O-])cc2)nc(OC)n1	Pf growth 48h inconclusive
O=C(CCn1c(=O)c2cccn2c2cccnc21)N1CCN(c2ccccc2F)CC1	none (no result: HCV inh, Pf growth 96h, Pf growth 48h)
COc1cccc(NC(=S)N2CCc3cc(OC)c(OC)cc3C2COc2ccc3c(C)cc(=O)oc3c2)c1 (centres undefined)	Pf growth 96h inconclusive, HCMV antiviral inconclusive, Pf growth 48h 5.22µM
COc1ccc(C2C(C(=O)NC(C)C)c3ccccc3C(=O)N2C)cc1OC (centres undefined)	Pf growth 96h 1µM
CC(=O)c1ccc(N2CCN(c3ccnc4cc(Cl)ccc34)CC2)cc1	HCV inh inconclusive, Pf growth 96h 6.6µM, HCMV antiviral inconclusive, Pf growth 48h 10µM
Cc1oc2c(cc(NS(=O)(=O)c3ccc(F)cc3)c3ccccc32)c1C(=O)OCc1ccccc1	none (no result: HCV inh, Pf growth 96h, Pf growth 48h)
O=C(Nc1cccc(-c2ccc(F)cc2)c1)C1CCCN(Cc2cccnc2)C1 (centres undefined)	HCV inh inconclusive, Pf growth 48h inconclusive
O=C(NCCc1ccccc1)C(=O)N/N=C/c1ccc2c(c1)OCO2	none
COc1ccccc1C(=O)COC(=O)Cc1c[nH]c2ccccc12	HCV inh inconclusive
CN(C)c1ccc(/C=C(\NC(=O)c2ccccc2)C(=O)NCCCN2CCOCC2)cc1	none
CCCCCC(=O)Nc1ccc(N2CCN(CC)CC2)c(Cl)c1	HCV inh 22µM
CCOc1ccc(-c2nnc(SCC(=O)NC3CCCC3)nc2-c2ccc(OCC)c(OC)c2)cc1OC	none (no result: HCV inh, Pf growth 96h, Pf growth 48h)
Cc1cc(NS(=O)(=O)c2ccc(NC(=O)c3ccc([N+](=O)[O-])s3)cc2)nc(C)n1	HCV inh inconclusive, HCMV antiviral -97 (no result: Pf growth 96h, Pf growth 48h)
CC(C)(C)OC(=O)CNC(=O)c1[nH]cnc1C(=O)Nc1ccc(CNC(=O)OC(C)(C)C)cc1	HCV inh inconclusive, Pf growth 96h 13µM, Pf growth 48h 13µM
COC(=O)c1cn(NC(=O)C2CCC(C)CC2)c(=O)c2ccccc12 (centres undefined)	Pf growth 96h inconclusive, Pf growth 48h inconclusive
CCOC(=O)N1CCC(NC(=O)c2ccc3c(c2)N(C)C(=O)/C(=C/c2cccc(OC)c2)S3)CC1	HCV inh 3.2µM, Pf growth 48h inconclusive
COc1ccccc1Nc1ncnc2ccccc12	none
O=C1/C(=C/c2ccccc2O)SC(=S)N1Cc1cccnc1	HCMV antiviral -78.0
CSCCC(NC(=O)c1ccccc1Br)C(=O)NNC(=O)c1cc(C)oc1C (centres undefined)	HCMV antiviral -63 (no result: Pf growth 96h, Pf growth 48h)
O=C(NCCC1=CCCCC1)c1cccc(S(=O)(=O)N2CCCCC2)c1	Pf growth 96h inconclusive, Pf growth 48h inconclusive
ON=C(CCc1ccccc1)CCc1ccccc1	HCMV antiviral -74.8 (no result: Pf growth 96h, Pf growth 48h)
CC(=O)Nc1ccc(NS(=O)(=O)c2c(C)nc3sccn3c2=O)cc1	none (no result: HCV inh, Pf growth 96h, Pf growth 48h)
Cc1cccc(OCC(=O)N/N=C/c2ccc3c(c2)OCO3)c1	none
Cc1ccc(-n2c(C)cc(/C=N/NC(=O)c3ccncc3)c2C)cc1	HCV inh inconclusive, Pf growth 96h inconclusive, Pf growth 48h inconclusive
Cc1cc(C)cc(N2C(=O)c3nccnc3C2=O)c1	Pf growth 96h 12µM
COc1cc(-c2noc(CCC(=O)Nc3cc(C)ccc3C)n2)cc(OC)c1OC	none (no result: HCV inh, Pf growth 96h, Pf growth 48h)
O=C(CSc1ncccc1C(=O)Oc1ccccc1Cl)Nc1ccccc1Cl	none (no result: HCV inh, Pf growth 96h, Pf growth 48h)
COc1ccc(NC(=O)/C=C/c2ccc(OC(F)F)cc2)cn1	HCV inh 11µM, Pf growth 96h inconclusive, Pf growth 48h inconclusive
O=C(O)CSc1cccc[n+]1[O-]	none
COc1ccc(S(=O)(=O)N2CCOCC2)cc1C(=O)Nc1ccc(N2CCCCCC2)cc1	HCV inh 14.1µM, HCMV antiviral inconclusive (no result: Pf growth 96h, Pf growth 48h)
Nc1ccn([C@@H]2O[C@H](CO)[C@@H](O)[C@@H]2O)c(=O)n1	HCV inh inconclusive, HCMV antiviral -100
CCOC(=O)c1c(-c2ccccc2)csc1NC(=S)N(CC)CC	HCV inh inconclusive, Pf growth 96h 5.2µM, Pf growth 48h 12µM
CC1Sc2ccc(S(=O)(=O)N3CCC(C(=O)Nc4cccc(Cl)c4)CC3)cc2NC1=O (centres undefined)	HCV inh 3.16µM, HCMV antiviral -99.9, Pf growth 48h inconclusive
O=C(Nc1cccc(Cl)c1)c1ccc2c(c1)CCN2S(=O)(=O)c1ccccc1	none (no result: HCV inh, Pf growth 96h, Pf growth 48h)
CS(=O)(=O)n1nc(-c2ccco2)nc1NCc1ccccc1Cl	none (no result: HCV inh, Pf growth 96h, Pf growth 48h)
Cc1ccc2nc(=O)c(NNc3ccccc3)cnc2c1	HCV inh inconclusive
COc1ccc2c(-c3ccc(S(N)(=O)=O)cc3)c(-c3ccc(S(C)(=O)=O)cc3)sc2c1	HCV inh 25µM (no result: Pf growth 96h, Pf growth 48h)
CCOc1cccc(NCc2cc3c(C(C)(C)C)nn(-c4ccccc4)c3[nH]c2=O)c1	HCV inh 12.6µM, Pf growth 48h inconclusive (no result: Pf growth 96h)
Cc1ccc(/C=N/NC(=O)C2(C)CC2(Br)Br)cc1 (centres undefined)	HCV inh inconclusive, Pf growth 96h inconclusive
COc1ccc(NC(=O)c2nc[nH]c2C(=O)N[C@@H](CC(C)C)C(=O)OC(C)(C)C)cc1	Pf growth 96h inconclusive, HCMV antiviral -78, Pf growth 48h 10µM
CCc1ccc(NC(=O)CCCN2C(=S)NC(C)(C)CC2C)cc1 (centres undefined)	Pf growth 96h 1.85µM, Pf growth 48h inconclusive
COc1ccc(-c2nc(SCC(=O)NC(C)CCc3ccccc3)n[nH]2)cc1 (centres undefined)	HCMV antiviral -89 (no result: HCV inh, Pf growth 96h, Pf growth 48h)
CCOc1ccc(/C=C/c2nc(C#N)c(N(C)C)o2)cc1	none (no result: HCV inh, Pf growth 96h, Pf growth 48h)
COC(=O)c1ccc(C23CC4(C2)[C@H](CN(C)[C@@H]4c2ccccc2)C3c2ccccc2)cc1 (some centres undefined)	Pf growth 96h inconclusive, Pf growth 48h inconclusive
COc1ccc(N2C(=O)/C(=C/c3ccc([N+](=O)[O-])cc3)C=C2c2ccccc2)cc1	HCV inh inconclusive, Pf growth 96h 13µM, HCMV antiviral -101, Pf growth 48h inconclusive
COc1cccc(CNC(=O)CSc2nnc3c(n2)[nH]c2ccc(OC)cc23)c1	none
Cc1[nH]n(C2=NCCS2)c(=O)c1N=Nc1ccccc1	HCMV antiviral -61.4
CCOC(=O)c1sc2ccccc2c1S(=O)(=O)NCc1ccc(F)cc1	none (no result: HCV inh, Pf growth 96h, Pf growth 48h)
CC(=O)Nc1nonc1-c1nnc(SCC(=O)Nc2ccc(C)c(Cl)c2)n1C	none (no result: HCV inh, Pf growth 96h, Pf growth 48h)
Cc1cc(C)nc(Nc2nc3ccccc3o2)n1	Pf growth 48h inconclusive
COc1ccc(-c2noc(-c3ccccc3C(=O)Nc3cccnc3)n2)cc1OC	HCV inh 8.9µM, Pf growth 48h 10µM (no result: Pf growth 96h)
Cc1ccc(S(=O)(=O)N(CC(=O)Nc2ccc(Cl)c([N+](=O)[O-])c2)C2CCCCC2)cc1	HCV inh inconclusive, Pf growth 96h inconclusive, HCMV antiviral -76.7, Pf growth 48h inconclusive
